44 compounds from paper PMC4336329 (PLoS ONE, 2015) can be followed below.

Molecules are shown by their SMILES. Hit rate of the full screen: of about 310,000 compounds, about 14,000 (4.5%) showed an effect of 50% or more. Effects have a minus sign here. The full list was thinned out, with strong results kept by preference.
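Also: peak tail current of the secondary pulse compared with the same well before compound.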

The target of the assay is human ether-à-go-go-related gene (hERG) potassium channel (human, UniProt Q12809). As to the kind of experiment: primary screen, population patch clamp on CHO cells stably expressing hERG; higher = less effect of the substance.
Sequence of human ether-à-go-go-related gene (hERG) potassium channel (Q12809 whole entry, looked up): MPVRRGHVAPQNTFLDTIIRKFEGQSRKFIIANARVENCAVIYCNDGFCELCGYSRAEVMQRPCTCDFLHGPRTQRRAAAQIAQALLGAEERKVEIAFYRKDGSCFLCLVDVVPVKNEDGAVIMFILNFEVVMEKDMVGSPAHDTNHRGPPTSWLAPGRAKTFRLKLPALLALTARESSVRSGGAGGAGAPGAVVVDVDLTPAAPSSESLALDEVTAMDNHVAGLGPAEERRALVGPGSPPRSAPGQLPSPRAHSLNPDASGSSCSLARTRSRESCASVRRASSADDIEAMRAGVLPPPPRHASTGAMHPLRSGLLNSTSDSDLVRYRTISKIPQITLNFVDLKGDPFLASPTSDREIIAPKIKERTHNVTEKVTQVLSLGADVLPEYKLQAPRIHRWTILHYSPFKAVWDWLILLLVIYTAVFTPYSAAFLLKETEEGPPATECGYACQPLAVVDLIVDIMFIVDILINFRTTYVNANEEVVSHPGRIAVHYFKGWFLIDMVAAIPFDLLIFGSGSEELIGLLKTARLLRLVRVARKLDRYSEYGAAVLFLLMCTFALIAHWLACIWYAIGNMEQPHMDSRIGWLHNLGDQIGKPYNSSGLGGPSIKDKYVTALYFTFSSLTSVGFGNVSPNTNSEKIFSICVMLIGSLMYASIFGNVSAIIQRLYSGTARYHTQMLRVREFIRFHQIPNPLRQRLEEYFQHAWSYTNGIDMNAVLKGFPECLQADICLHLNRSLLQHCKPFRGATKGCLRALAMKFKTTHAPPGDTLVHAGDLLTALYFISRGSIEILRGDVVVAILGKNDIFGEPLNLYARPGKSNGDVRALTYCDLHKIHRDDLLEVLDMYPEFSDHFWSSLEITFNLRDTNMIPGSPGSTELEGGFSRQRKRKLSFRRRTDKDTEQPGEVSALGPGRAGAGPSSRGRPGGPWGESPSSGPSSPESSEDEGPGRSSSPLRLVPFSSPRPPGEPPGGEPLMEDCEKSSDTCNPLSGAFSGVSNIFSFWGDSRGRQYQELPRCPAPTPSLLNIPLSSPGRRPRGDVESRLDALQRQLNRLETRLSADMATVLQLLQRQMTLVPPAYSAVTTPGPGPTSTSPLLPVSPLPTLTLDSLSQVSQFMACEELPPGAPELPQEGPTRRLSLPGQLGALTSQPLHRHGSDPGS
With `COc1ccccc1NC(=S)N(CCCN1CCOCC1)Cc1cccs1`, the “hERG current change (%, negative = inhibition) at 10uM” value is listed as -35.6%.
As for `CCOC(=O)Cc1cc(=O)n2[nH]cc(-c3cccc(Br)c3)c2n1`, the “hERG current change (%, negative = inhibition) at 10uM” value was 35.6%.
As for `OCC1(Cc2ccccc2)CCCN(Cc2c[nH]c3ccccc23)C1` (centres unmarked), the figure is -27%; as for `O=C(O)c1ccc(/C=N/N2CCN(C3c4ccccc4-c4ccccc43)CC2)cc1`, 12.1%; as for `CN(CCNC(=O)CN1CCN(Cc2ccccc2Cl)C1=O)Cc1ccccc1`, -30.4%.
For `O=C(/C=C/c1ccc2c(c1)OCO2)c1cccnc1` the value was -27.8%; for `COc1ccc(Cl)cc1Nc1cc(C)nc2ccccc12`, -73%.
For `COC(=O)CSC1=C(C#N)C(c2ccc(Cl)cc2)C(C(=O)OC)C(=O)N1` (centres unmarked) the value was 0.571%; for `Brc1ccc(CSc2ccc3nnc(-c4ccccn4)n3n2)cc1`, -67.1%.
With `COc1cc2nc(N(CCCN(C)C)C(=O)c3ccc(S(=O)(=O)N4CCc5ccccc5C4)cc3)sc2cc1OC.Cl`, the “hERG current change (%, negative = inhibition) at 10uM” value is -9.41%.
Turning to `COc1ccc(Cl)cc1NC(=O)CSc1nnc(C)c(=O)n1N`, the “hERG current change (%, negative = inhibition) at 10uM” value is listed as 2.48%.
For `C=CCn1c(N2CCN(c3ccc(OC)cc3)CC2)nc2c1c(=O)[nH]c(=O)n2C` the value was -24.6%; for `COC(=O)C1=C(c2ccc(F)cc2OCc2ccccc2)C[C@@H]2CC[C@H]1N2C(=O)NCC1CC1`, -51.5%.
For `O=C(c1cc(C2CC2)on1)N1CCCC(N2CCN(c3ccc(F)cc3)CC2)C1` (centres unmarked) the value was -63.7%.
As for `c1ccc(-n2nnnc2SCc2ccccn2)cc1`, the figure is 7.26%; as for `COC(=O)c1ccc(COc2ccc(/C=N/NC(N)=S)cc2)o1`, -5.9%; as for `CS(=O)c1ccccc1COC(=O)Nc1ccccc1` (centres unmarked), 9.76%.
Take `COC(=O)c1ccc(C)c(NC(=O)CN2C(=O)c3ccccc3S2(=O)=O)c1`: the “hERG current change (%, negative = inhibition) at 10uM” value is listed as 6.46%.
In the case of `COc1cc(OC)cc(C(=O)/C=C2\Sc3ccccc3N2C)c1`, the “hERG current change (%, negative = inhibition) at 10uM” value is 9.82%.
Regarding `O=C1CN(C(=O)c2c(F)cccc2F)C(c2ccc(F)cc2)c2cc(Br)ccc2N1` (centres unmarked), the “hERG current change (%, negative = inhibition) at 10uM” value is on record as -35.8%.
For the compound `Cc1c(C)c2ccc(OC(C)C(=O)NCCc3c[nH]c4ccccc34)cc2oc1=O` (centres unmarked), the “hERG current change (%, negative = inhibition) at 10uM” value turned out to be -2.3%.
`COc1ccc(Cn2nnc3c(=O)[nH]c(C4CCCN(C(=O)c5ccccc5)C4)nc32)cc1` (centres unmarked): the “hERG current change (%, negative = inhibition) at 10uM” value was -22.5%.
As for `N#C/C(=C\c1cccc(OCC(=O)O)c1)c1nc2ccccc2[nH]1`, the figure is 19.6%; as for `Nc1c(Cl)cc(C(=O)c2c3ccc(C(F)(F)F)cc3[n+]([O-])n2CCC[NH3+])cc1Cl.[Cl-]`, -57.6%.
For `CCCN1CCC(N(CCc2ccccc2)Cc2ccccc2)CC1` the value was -72.2%.
As for `CC(=O)Oc1ccc(-c2cccc(C(=O)N(C)c3ccc(O)cc3)c2)cc1`, the figure is -17.8%.
`COc1ccc(S(=O)(=O)N2CCC3(CC2)CC(=O)c2ccccc2O3)cc1C`: the “hERG current change (%, negative = inhibition) at 10uM” value was -3.6%.
For `Cn1c(CCn2ccccc2=O)nc2cc(NC(=O)COc3ccccc3)ccc21` the value was -40.6%.
For `CCOC(=O)c1c(C)[nH]c(C(=O)C(C)OC(=O)c2cnc(C)cn2)c1C` (centres unmarked) the value was -0.804%; for `Cc1cccc(NC(=O)CSc2nnc(Cn3cnc4ccccc43)o2)c1`, -9.07%.
On to `COc1cc([N+](=O)[O-])ccc1NC(=O)CN(C)C`, for which the “hERG current change (%, negative = inhibition) at 10uM” value is on record as -15.9%.
For `COc1ccc(CNC(=O)c2ccc(N3CCOCC3)c([N+](=O)[O-])c2)cc1` the value was -52.1%; for `Cc1ccc(C2(c3noc(CN4CCOCC4)n3)CCCC2)cc1`, 17.3%; for `O=C(CCc1ccccc1)NCc1ccccc1`, -8.04%.
For `COC(=O)Cc1ccc(NC(=S)NCCO)cc1`, the “hERG current change (%, negative = inhibition) at 10uM” value amounted to 17.6%.
For `Cc1ccc(C2=NN(C(=O)c3ccccc3F)C(c3ccccc3F)C2)cc1` (centres unmarked) the value was 19%; for `Cc1cccc(C)c1NC(=O)CNC(=O)C1CCCC1`, 2.19%; for `O=C(CN(Cc1ccccc1)S(=O)(=O)c1ccc(F)cc1)NCc1cccnc1`, -57.8%.
With `CCOC(=O)Cn1c(COc2ccccc2OC)[n+](C)c2ccccc21`, the “hERG current change (%, negative = inhibition) at 10uM” value is listed as 7.4%.
For `COc1ccc(NC(=O)c2cc3c(=O)n4ccccc4nc3n2C)cc1OC` the value was 13.7%; for `COc1ccccc1NC(=O)C[n+]1ccccc1C.[Cl-]`, 15.3%.
For `COc1ccc(-c2csc(NCCc3nc4cc(Cl)c(N5CCCCC5)cc4n3CCOCCO)n2)cc1` the value was -10.4%.
Take `O=C(NCC1CCCO1)c1ccc(Cl)c(S(=O)(=O)N2CCOCC2)c1` (centres unmarked): the “hERG current change (%, negative = inhibition) at 10uM” value was 12.7%.
As for `CC(NC(=O)/C=C/c1ccco1)c1nc2ccccc2n1Cc1cccc(Cl)c1` (centres unmarked), the figure is -67.2%.
